Only some compounds are listed: those with a hit (about 17% of all), similar ones and a draw of the others.
TGFb SMAD3 inh = qHTS for Inhibitors of TGF-b; HepG2 CAGA-GFP TGF-b/SMAD3 reporter, GFP fluorescence, 18 h; TGF-beta stimulated, 500 pg/mL final; Potency, µM (doses to about 46.1 µM), inactives show at the highest dose activity, negative = inhibition, most hits filed as inhibitors; 410,000 compounds, 1.2% hits; AID 588855, 2011; note: % is set by controls: 0 for no effect and ±100 for the full control effect; nearly all actives have a fitted effect of over 65% in size
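HEPG2 CAGA-GFP cells (1000/well, DMEM with 1% FBS) were pre-incubated 2 h at 37 degrees C, given compound by pin tool, then stimulated with TGF-beta at 500 pg/mL final for 18 h before per-cell GFP fluorescence imaging.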
HT1080 IDH1KD tx = qHTS for induction of synthetic lethality in tumor cells producing 2HG: qHTS for the HT-1080-IDH1KD cell line; 360,000 compounds, 2% hits; Potency, µM (highest dose often 46.1 µM), for the others: at the highest dose activity, negative = toxicity, actives largely listed as cytotoxic; AID 686971, 2013; HT-1080 IDH1 knockdown viability, ATP luminescence, 48 h;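 note: 0% = DMSO wells and -100% = cell-free medium wells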
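CellTiter-Glo luminescence after 48 h compound exposure at 37 degrees C of IDH1-knockdown HT-1080 cells in 5% FBS RPMI. %Activity scaled between DMSO wells and cell-free media wells, with curves fitted and assigned curve classes.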
TDP1 cell noCPT = qHTS for Inhibitors of human tyrosyl-DNA phosphodiesterase 1 (TDP1): qHTS in cells in absence of CPT | Potency, µM (series often up to 46.2 µM), for inactives: at the highest dose activity change, negative = growth inhibition, most hits filed as inhibitors | 420,000 compounds, 15% hits | DT40 Tdp1-/- hTDP1 cells, no CPT, ATP luminescence, 48 h | AID 686978, 2013; note: % is set by controls: 0 for no effect and ±100 for the full control effect; nearly all actives have a fitted effect of over 55% in size
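Seeded 400 DT40-hTDP1 cells/well (vehicle DMSO, no 20 nM CPT); pinned compounds; ≥48 hr at 37 °C; CellTiter-Glo luminescence as viability measure.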
TDP1 cell CPT = qHTS for Inhibitors of human tyrosyl-DNA phosphodiesterase 1 (TDP1): qHTS in cells in presence of CPT. AID 686979, 2013. 420,000 compounds, 12% hits. Potency, µM (highest dose often 46.2 µM), for the others: at the top dose activity change, negative = growth inhibition, usual class: inhibitors. chicken DT40 Tdp1-/-;hTDP1 cells + 20 nM CPT, ATP luminescence, 48 h; note: % is set by controls: 0 for no effect and ±100 for the full control effect; nearly all actives have a fitted effect of over 55% in size
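Chicken DT40 Tdp1-/- cells complemented with human TDP1, 400 cells/well, exposed to compounds plus 20 nM camptothecin for at least 48 h at 37 C; viability read as ATP content by CellTiter-Glo luminescence.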
HT1080-NT tox = qHTS for induction of synthetic lethality in tumor cells producing 2HG: qHTS for the HT-1080-NT fibrosarcoma cell line. HT-1080-NT fibrosarcoma viability, CellTiter-Glo ATP luminescence, 48 h. Potency, µM (titrated, usually from 46.1 µM), for the others: at the highest dose activity, negative = less viability, usual class: cytotoxic. 360,000 compounds, 1.6% hits;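 note: NT is the 2HG producing partner of a matched IDH1 knockdown line; 0% = DMSO-treated cells and -100% = media-only wells without cells; nearly all actives have a fitted effect of over 55% in size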
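Toxicity toward the 2HG-producing NT line was scored as %Activity, normalised to DMSO and no-cell wells, from CellTiter-Glo luminescence after 48 hours' treatment.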
HepG2 tox = qHTS for Inhibitors of TGF-b: Cytotox Counterscreen | HepG2 CAGA-GFP viability, ATP luminescence, 18 h | Potency, µM (series often up to 46.1 µM), for the others: top-dose activity change, negative = cytotoxicity, actives largely listed as cytotoxic | 410,000 compounds, 0.76% hits | AID 588856, 2011
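HepG2 CAGA-GFP cells (1000/well, DMEM with 1% FBS) received compound, then TGF-beta at 500 pg/mL final, and were incubated 18 hours at 37 degrees C. Viability was read by CellTiter-Glo luminescence. Media-only wells were set as complete cell-killing and DMSO as no toxicity.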
Starred values were filed as active, the others as inactive; ? = inconclusive; . = not tested or not shown; [ ] = another dose, or the depositor's remark. Calls come from the whole dose curve; as a rule, active = well fitted curve in the direction sought with a large enough effect; inconclusive = small, poorly fitted or top-dose-only effect, or another doubt; inactive = no such curve, though single readings can be large; an effect the other way counts as inactive or inconclusive. Potency is the fitted concentration of half-maximal effect.

SMILES	TGFb SMAD3 inh	HT1080 IDH1KD tx	TDP1 cell noCPT	TDP1 cell CPT	HT1080-NT tox	HepG2 tox
CN(C)C1(CNC(=O)C2CCC(=O)N(CCc3ccc(Cl)cc3)C2)CCCCC1 (configuration not stated)	0%	-1%	-4%	5%	5%	-23%
CC(C)(CO)CNC1CCCN(C2Cc3ccccc3C2)C1 (configuration not stated)	-1%	-10%	1%	4%	-3%	-7%
CCOc1ccc(CCNC(=O)CCCn2nc(C)c3sc4ccccc4c3c2=O)cc1OCC	-1%	.	18µM*	23µM*	.	-8%
Fc1ccccc1N1CCN(C2CCN(Cc3c[nH]c4ccccc34)CC2)CC1	1%	-6%	?	16µM*	7%	-1%
CCOC(=O)C1=C(COC(=O)CCOc2ccc(C)cc2)NC(=O)NC1C (configuration not stated)	-3%	-27%	5.8µM*	6.5µM*	?	-31%
O=C(COc1ccc(S(=O)(=O)N2CCOCC2)cc1Cl)NCc1ccc2c(c1)OCO2	2%	-14%	?	-21%	-8%	-14%
COc1ccc(C(C(=O)NC(C)(C)C)n2c(-c3ccc(C(F)(F)F)cc3)nc3ccccc32)cc1 (configuration not stated)	.	9%	?	16µM*	7%	.
CCOc1cc(C(=O)NCc2ccc3c(c2)CCN3C(=O)CC)cc(OCC)c1OCC	?	.	-19%	-10%	.	-7%
CC(C)(C)C(=O)N1CCN(S(=O)(=O)c2ccc3c(c2)OCCCO3)CC1	-12%	-12%	18µM*	?	-19%	-3%
Cc1cc(C(=O)N/N=C/c2ccc(N(C)C)o2)cs1	-21%	-21%	16µM*	23µM*	-13%	-22%
COc1ccc(CCN(C(=O)c2snc(C(N)=O)c2N)C(C(=O)NCC2CCCO2)c2ccc(F)cc2)cc1OC (configuration not stated)	13%	7%	29µM*	?	15%	6%
COc1ccc(NC(=O)c2cc(-c3cc(Cl)ccc3OC)n[nH]2)c(C)c1	28%	?	18µM*	?	?	-19%
CCOc1ccc(CCNC(=O)C2CCN(Cc3nc(-c4ccccc4C)oc3C)CC2)cc1OCC	1%	.	-13%	-29%	.	-17%
COc1cccc(CNC(=O)CCn2nc(C)c3c(C)n(-c4ccccc4)nc3c2=O)c1	-22%	.	?	?	.	-6%
O=C(CN1C(=O)c2cccnc2Oc2ccc(Cl)cc21)NCCCc1ccccc1	1%	12%	?	23µM*	18%	4%
CC(=O)c1ccc(OC(C)C)c(CSC(=N)N)c1	-12%	6%	?	23µM*	-2%	-12%
O=C(NC(c1ccc2c(c1)OCO2)c1ccccn1)C1CCN(CCOc2ccccc2)CC1 (configuration not stated)	-2%	-1%	-25%	11%	-4%	-16%
Cc1cccc(CSc2nc(-c3cccc(C)c3)nc3c2Cc2c(CO)cnc(C)c2O3)c1	9%	.	?	?	.	1%
CCn1nc(C)cc1C(=O)Sc1cccc(Cl)c1	?	?	4.1µM*	3.7µM*	18µM*	-34%
O=C(CN1C(=O)NC(CCc2ccccc2)C1=O)Nc1ccc(F)c(F)c1F (configuration not stated)	-18%	1%	?	26µM*	-5%	-27%
COc1ccc(CNc2ccnc(-c3ccccc3OC)n2)c(OC)c1	.	.	23µM*	13µM*	.	.
Cc1cc(C(=O)N2CCC2(C)C(=O)NS(=O)(=O)c2cccc(OC(F)F)c2)nn1C (configuration not stated)	-6%	14%	-4%	-14%	8%	-1%
COc1ccc(CCNc2oc(COc3ccccc3Cl)nc2C#N)cc1OC	?	-13%	?	?	-1%	-24%
COc1ccc(NC(=O)c2ccc(Cl)c(S(=O)(=O)N3CCc4ccccc4C3)c2)cn1	-21%	-12%	23µM*	21µM*	-24%	-2%
CN1CCN(C(=O)CCn2c(=O)c3cccn3c3cccnc32)CC1	14%	5%	2%	2%	10%	5%
SMILES	TGFb SMAD3 inh	HT1080 IDH1KD tx	TDP1 cell noCPT	TDP1 cell CPT	HT1080-NT tox	HepG2 tox
CCC1CN(CC(=O)NCc2cc(C)n(C)n2)Cc2cc(OC)ccc2O1 (configuration not stated)	.	.	-3%	18%[9.04 µM]	.	.
CCNc1ccc(/C=C2\C=Cc3ccccc32)cc1	5%	.	?	?	.	-18%
COc1ccc(S(=O)(=O)NCC2CC3C=CC2C3)cc1OC (configuration not stated)	8%	1%	?	-5%	-11%	8%
CCCN1CCN(CCCNC(=O)c2cc3c(Cl)nc4ccccc4c3s2)CC1	?	.	?	?	.	13µM*
CCN1C(=O)[C@H]2[C@@H](c3ccc(C)cc3)N[C@]3(CCCN(Cc4ccco4)C3=O)[C@H]2C1=O	-5%	-14%	?	-27%	7%	-50%
CCN(CC)C(=O)/C(=C/c1cn(S(=O)(=O)N(C)C)c2ccccc12)NC(=O)c1ccc(OC)cc1	14%	?	21µM*	?	?	-6%
O=C(c1ccccc1)c1ccc(N2CCN(C(=O)c3ccc(F)cc3F)CC2)c(F)c1	2%	-18%	?	23µM*	-9%	-25%
CCc1ccc(Nc2nc(-c3cc4cccc(OC)c4oc3=O)c(CC)s2)cc1	.	.	23µM*	?	.	-10%
COc1cc(=O)n2c(c1C(=O)NC(C)c1ccco1)CCN(C(=O)c1cccc(C)c1C)CC2 (configuration not stated)	.	.	-15%	0.16µM*	.	.
c1ccc(CNc2nc(NCC3CC3)nc3cc(-c4ccccc4)sc23)cc1	?	?	10µM*	9.2µM*	23µM*	-93%
CC(C)(C)C1CCc2c(sc(NC(=O)c3cc4ccccc4c(=O)o3)c2C(N)=O)C1 (configuration not stated)	-8%	.	-29%	-10%	.	-2%
CC1(C)CC2(CCCN(CC(O)(c3ccccc3)c3ccccc3)C2)CCO1 (configuration not stated)	-26%	-15%	?	?	1%	6%
c1ccc(CSc2ncnc3c2oc2ccccc23)cc1	28%	-1%	?	?	1%	-19%
Cc1ccc(N2C(N)=C(C#N)C3(C(=O)N(C)c4ccccc43)C3=C2CC(C)(C)CC3=O)cc1Cl (configuration not stated)	14%	-10%	16µM*	?	-8%	10%
CCOc1cccc2sc(=NC(=O)c3ccco3)n(CC(=O)OC)c12	-3%	-20%	15µM*	?	-2%	-11%
CC(=O)Nc1cccc(NC(=O)COc2ccccc2C)c1	3%	-8%	-70%	12µM*	0%	2%
CCCNC(=O)CN1C(=O)NC(CC)(c2ccc(F)cc2)C1=O (configuration not stated)	6%	8%	-17%	4%	24%	1%
COc1ccc(-c2noc(-c3ccc(C)cc3Cl)n2)cc1OC	-1%	.	-5%	-11%	.	0%
